Measured values taken from PubChem BioAssay AID1159580 (chemical genetic matrix, 2015).
Where “and” joins values, the source holds several entries; their conditions need not be identical. Equal entries are not always repeated. About 2,000 (36%) of roughly 5,500 compounds were called active. About 18% were inconclusive and are not listed. Cut-off read from the data, not from the text of the source: active = normalized growth mostly below about 0.91 (no sharp cut-off); inconclusive = no clear call, values can overlap the other calls; inactive = mostly above about 0.92. The list shows a part of the results.

Experiment: chemical genetic growth profiling, strain panel (AID 1159580);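 note: tested at 20 µM; growth read once vehicle control cultures reached saturation at 30 °C; 1 = growth at the plate median or of vehicle wells; lower values mean less growth of the strain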
Conditions: S. cerevisiae deletion strains, growth OD

Measured: normalized growth

O=c1oc2ccccc2c(O)c1Cc1c(O)c2ccccc2oc1=O
inactive: locus YAL013W, strain DEP1, active compounds read low 1.01 | locus YAL021C, strain ccr4, active compounds read low 0.977 | locus YAL026C, strain drs2, active compounds read low 1.03 | locus YAL030W, strain snc1, active compounds read low 1.02 | locus YBL061C, strain skt5, active compounds read low 1.02 | locus YBR009C, strain hhf1, active compounds read low 1.01 | locus YBR021W, strain FUR4, active compounds read low 1.01 | locus YBR023C, strain chs3, active compounds read low 1.01 | locus YBR171W, strain sec66, active compounds read low 1.01 | locus YBR229C, strain ROT2, active compounds read low 0.998 | locus YBR231C, strain swc5, active compounds read low 1.02 | locus YBR279W, strain paf1, active compounds read low 1 | locus YCL011C, strain gbp2, active compounds read low 1.02 | locus YCL016C, strain dcc1, active compounds read low 1 | locus YCL029C, strain bik1, active compounds read low 0.968 | locus YCL069W, strain vba3, active compounds read low 1.02 | locus YCR088W, strain abp1, active compounds read low 1.02 | locus YDL005C, strain med2, active compounds read low 1.04 | locus YDL035C, strain GPR1, active compounds read low 1.04 | locus YDL040C, strain nat1, active compounds read low 1.03 | locus YDL074C, strain BRE1, active compounds read low 1.02 | locus YDL101C, strain DUN1, active compounds read low 1.01 | locus YDL185W, strain tfp1, active compounds read low 0.962 | locus YDL192W, strain arf1, active compounds read low 0.962 | locus YDR001C, strain nth1, active compounds read low 1 | locus YDR069C, strain doa4, active compounds read low 0.994 | locus YDR101C, strain arx1, active compounds read low 0.984 | locus YDR137W, strain rgp1, active compounds read low 1.03 | locus YDR159W, strain sac3, active compounds read low 0.936 | locus YDR162C, strain NBP2, active compounds read low 1.01 | locus YDR195W, strain ref2 1.01 | locus YDR297W, strain sur2, active compounds read low 1.01 | locus YDR318W, strain mcm21, active compounds read low 0.979 | locus YDR334W, strain swr1, active compounds read low 1.04 | locus YDR335W, strain msn5, active compounds read low 1.02 | locus YDR388W, active compounds read low 0.959 | locus YDR392W, strain spt3, active compounds read low 0.919 | locus YDR502C, strain sam2, active compounds read low 0.982 | locus YEL003W, strain gim4, active compounds read low 1.02 | locus YEL037C, strain rad23, active compounds read low 1.03 | locus YEL061C, strain CIN8 (second series), active compounds read low 1.03 | locus YEL061C, strain CIN8, active compounds read low 0.993 | locus YER015W, strain faa2, active compounds read low 1.01 | locus YER016W, strain bim1, active compounds read low 1.01 | locus YER110C, active compounds read low 0.96 | locus YER111C, strain swi4, active compounds read low 1.01 | locus YER155C, strain BEM2 (second series), active compounds read low 1.02 | locus YER155C, strain BEM2, active compounds read low 0.984 | locus YER167W, strain BCK2, active compounds read low 1.01 | locus YFR010W, strain ubp6, active compounds read low 1.02 | locus YGL078C, strain dbp3, active compounds read low 0.952 | locus YGL086W, strain mad1, active compounds read low 0.996 | locus YGL167C, strain pmr1, active compounds read low 1.01 | locus YGL173C, strain kem1, active compounds read low 1.01 | locus YGL227W, strain vid30, active compounds read low 1 | locus YGL240W, strain doc1, active compounds read low 0.984 | locus YGL248W, strain PDE1, active compounds read low 1.01 | locus YGL253W, strain hxk2, active compounds read low 1.02 | locus YGR078C, strain PAC10, active compounds read low 1.01 | locus YGR135W, strain pre9, active compounds read low 0.959 | locus YGR229C, strain SMI1, active compounds read low 1.02 | locus YGR252W, strain gcn5, active compounds read low 0.95 | locus YHR013C, strain ard1, active compounds read low 1 | locus YHR027C, strain rpn1, active compounds read low 1.01 | locus YHR030C, strain SLT2, active compounds read low 0.993 and 0.907 | locus YHR079C, strain IRE1 (second series), active compounds read low 0.963 | locus YHR079C, strain IRE1, active compounds read low 0.917 | locus YHR094C, strain hxt1, active compounds read low 0.96 | locus YHR129C, strain ARP1, active compounds read low 0.991 | locus YHR142W, strain chs7, active compounds read low 1.08 | locus YHR200W, strain rpn10, active compounds read low 0.98 | locus YIL066C, strain RNR3, active compounds read low 1 | locus YIL073C, strain SPO22, active compounds read low 0.979 | locus YIL125W, strain kgd1, active compounds read low 0.959 | locus YIR030C, strain dcg1, active compounds read low 0.96 | locus YJL092W, strain hpr5, active compounds read low 1.01 | locus YJL095W, strain BCK1 (second series), active compounds read low 1.01 | locus YJL095W, strain BCK1, active compounds read low 0.989 and 0.898 | locus YJL115W, strain asf1, active compounds read low 1.01 | locus YJL129C, strain trk1, active compounds read low 1 | locus YJL134W, strain LCB3, active compounds read low 0.987 | locus YJL154C, strain vps35, active compounds read low 1.02 | locus YJL164C, strain tpk1, active compounds read low 1.03 | locus YJL166W, strain qcr8, active compounds read low 0.995 | locus YJL168C, strain set2, active compounds read low 0.953 | locus YJL187C, strain SWE1 (second series), active compounds read low 1 | locus YJL187C, strain SWE1, active compounds read low 0.991 | locus YJR043C, strain POL32, active compounds read low 1.02
